Screening results deposited in PubChem by several laboratories.
sEH act: soluble epoxide hydrolase activators, primary screen, biochemical, human sEH | Bifunctional epoxide hydrolase 2 (Homo sapiens), P34913 | purified human sEH enzymatic activity, activator screen | activation, % at 2 µM | hit rate 0.04% among 91,000 | AID 717, 2007; in the data active means activation above about 37%
CYP2C9 inhib: blockers of cytochrome P450 2C9 activity – biochemical, luminescence, ADME assay, primary screen. hit rate 20% among 96,000. inhibition, % at 5 µM. P11712. AID 777, 2007. CYP2C9 Supersomes, luciferin-H conversion;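 active means blocking of liver enzyme CYP2C9 beyond about 50% at 5 µM, limit read from the data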
Target sequence (P11712 whole entry, looked up): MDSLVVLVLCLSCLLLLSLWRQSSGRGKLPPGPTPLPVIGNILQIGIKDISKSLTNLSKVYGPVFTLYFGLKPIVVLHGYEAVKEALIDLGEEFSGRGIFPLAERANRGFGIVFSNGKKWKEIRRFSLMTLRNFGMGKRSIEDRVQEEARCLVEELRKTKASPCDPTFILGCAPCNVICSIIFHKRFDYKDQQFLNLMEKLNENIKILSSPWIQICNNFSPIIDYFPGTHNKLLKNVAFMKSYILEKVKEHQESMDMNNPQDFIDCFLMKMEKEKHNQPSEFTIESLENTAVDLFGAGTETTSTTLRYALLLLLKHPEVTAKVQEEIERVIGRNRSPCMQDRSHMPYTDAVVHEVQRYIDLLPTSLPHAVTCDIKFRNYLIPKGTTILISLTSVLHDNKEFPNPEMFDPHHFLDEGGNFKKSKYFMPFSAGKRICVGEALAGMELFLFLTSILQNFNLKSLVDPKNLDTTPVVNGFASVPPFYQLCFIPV
CYP2C19 activ: human CYP2C19 activators, primary screen, biochemical, luminescence | activation factor at 5 µM | Cytochrome P450 2C19 (Homo sapiens), P33261 | 96,000 tested, under 10 active | recombinant CYP2C19, luciferin-H EGE luminescence; hits give high values; 0 = fully inhibited enzyme, 1 = untreated enzyme | AID 1025, 2008;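 active means activation factor of at least 2 at 5 µM in the primary screen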;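 further: 0 = wells with 2.5 mM tranylcypromine and 1 = vehicle-only wells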
CYP2C19 inhib: blockers of cytochrome P450 2C19 activity – biochemical, luminescence, ADME assay, primary screen | hit rate 21% among 96,000 | CYP2C19 Supersomes, luciferin-H EGE luminescence, 30 min | inhibition, % at 5 µM | AID 778, 2007 | P33261;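 active means CYP2C19 inhibition above a set limit at 5 µM in the primary screen, cut at about 50% in these data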;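 further: plate controls were negative control wells for no effect and 2.5 mM tranylcypromine positive control for full effect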
CYP2C9 act: human CYP2C9 activators, primary screen, biochemical, luminescence; Cytochrome P450 2C9 (Homo sapiens), P11712; recombinant CYP2C9, luciferin-H conversion; hits give high values; factor 1 = untreated enzyme, 0 = blocked; activation factor at 5 µM; hit rate 1.4% among 96,000;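 active means activation factor of 2 or more for CYP2C9 at a 5 µM dose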;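 further: 0 = sulfaphenazole-blocked wells and 1 = vehicle-only wells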
sEH inh: soluble epoxide hydrolase inhibitors, primary screen, biochemical, human sEH. Bifunctional epoxide hydrolase 2 (Homo sapiens), P34913. recombinant human sEH enzymatic activity assay. inhibition, % at 2 µM. hit rate 0.34% among 91,000. AID 707, 2007; in the data active means inhibition above about 80%
Starred values were filed as active, the others as inactive; nt = not tested or not shown. A selection: hits, their analogues and other compounds. The true share with any hit is near 27%.

SMILES	sEH act	CYP2C9 inhib	CYP2C19 activ	CYP2C19 inhib	CYP2C9 act	sEH inh
CCc1ccc(-n2c(SCC(=O)Nc3cc(C)[nH]n3)nc3[nH]ncc3c2=O)cc1	-4	6	1	4	0.9	5
Cc1noc(C)c1S(=O)(=O)NCc1ccc2c(c1)OCO2	-6	98*	0.1	93*	0	10
COc1cccc(OCc2nc3c4cnn(-c5ccccc5)c4ncn3n2)c1	-3	30	0.5	53*	0.7	5
COC(=O)CC(N)c1ccc(OC)c2ccccc12 (configuration not stated)	13	-7	0.8	16	1.1	-11
CCOc1ccc(C(C)=O)cc1CC(C(N)=O)C(N)=O	-6	9	1	3	0.9	9
Cc1c(Nc2nc3ccccc3nc2N2CCN(c3ccccc3)CC2)c(=O)n(-c2ccccc2)n1C	8	75*	0.7	35	0.2	-8
Cc1ccc(S(=O)(=O)N/N=C/c2ccc(C(=O)O)cc2)cc1	18	-12	1.1	-11	1.1	-16
COc1cc2nc(C3CCC3)n(NC(=O)C(OC(C)=O)c3ccccc3)c(=O)c2cc1OC (configuration not stated)	nt	7	1	4	0.9	nt
CC(C)N1C(=O)C2C(C(=O)NC3CCCCC3)C3C=CC2(O3)C1C(=O)NC1CCCCC1 (configuration not stated)	0	-2	1	-1	1	3
O=S(=O)(c1ccc(Br)s1)n1cccn1	18	-52	0.9	7	1.5	-16
Cc1ccc(OCC(=O)Nn2c(C)nc3ccccc3c2=O)c(C(C)C)c1	6	98*	1	4	0	-6
CC(C)CCN(C)C1CCN(S(=O)(=O)c2cccc(C(F)(F)F)c2)CC1	nt	28	0.5	52*	0.7	nt
c1ccc(-c2ccc(OCCOCCn3cncn3)cc2)cc1	0	67*	0.1	95*	0.3	2
C=CCn1c(CNc2ccccc2)nnc1SCC(=O)N/N=C/c1ccc(O)cc1O	-1	10	0.5	48	0.9	1
CCC(C)C1C(C#N)=C(N)Oc2n[nH]c(-c3ccccc3)c21 (configuration not stated)	1	16	0.5	53*	0.8	-3
COC(=O)CSc1nnc(-c2ccco2)n1Cc1ccco1	7	-6	1	0	1.1	-7
O=C1c2ccc3c4c(ccc(c24)C(=O)N1NC(=O)C(F)(F)F)CC3	13	18	0.6	43	0.8	-11
O=C(Nc1ccccc1)O/N=C/c1ccncc1	4	60*	0.3	70*	0.4	1
COc1ccc(C2=CC(c3cc(OC)c(OC)c(OC)c3)NC(=S)N2)cc1 (configuration not stated)	17	94*	0.3	74*	0.1	-16
COc1ccc(NC(=O)c2cc([N+](=O)[O-])nn2Cc2ccccc2)c(C)c1	-18	21	0.7	26	0.8	19
CCCc1cc(C(=O)Nc2ccccc2SC)no1	nt	-304	0.8	20	4*	nt
COc1cccc(-n2c(SC)nnc2-c2c[nH]c3ccccc23)c1	8	34	0.4	62*	0.7	-10
N#CC1=C(N)Oc2n[nH]c(-c3cccs3)c2C1C1CCCCC1 (configuration not stated)	-4	2	0.5	45	1	3
CCOc1cc(C)c(Cl)cc1S(=O)(=O)NCc1ccco1	1	-103	0.8	16	2*	4
Cc1cc(S(=O)(=O)N2CCN(c3ccccc3C)CC2)ccc1F	-7	95*	0	97*	0	5
SMILES	sEH act	CYP2C9 inhib	CYP2C19 activ	CYP2C19 inhib	CYP2C9 act	sEH inh
C(#Cc1ccccc1)CN1CCN(c2ccccn2)CC1	-4	76*	0	98*	0.2	5
CC(NC(=O)C(CC(=O)OC(C)(C)C)NC(=O)OC(C)(C)C)C(N)=O (configuration not stated)	-9	8	1	4	0.9	7
O=C(Nc1ccc(-c2nc3c(ccc4ccccc43)o2)cc1)c1ccco1	13	-45	0.8	16	1.5	-13
Cn1cc(Cl)c(C(=O)OCC(=O)Nc2nc(-c3ccc(Br)cc3)cs2)n1	6	nt	nt	nt	nt	-6
Cc1cccc(-c2noc(Cc3ccccc3)n2)c1	1	1	1	-1	1	-4
Cc1cc2nc(SCCN3CCCC3)[nH]c2cc1C	nt	-2	0.9	8	1	nt
Cc1nc(-c2ccccc2)sc1C(=O)CSc1ccc(Br)cc1	4	85*	0.9	13	0.1	-2
Cc1ccc(Cn2ncn3c(cc4ccccc43)c2=O)cc1	-5	14	1.1	-8	0.9	5
Cc1cc(C)c(C(=O)c2ccc(C(=O)NC(C)(C)C)cc2)c(C)c1	4	20	0.7	30	0.8	-1
CC(C)Oc1ccc(C(=O)N/N=C/c2ccc(-c3ccc(S(=O)(=O)Nc4ncccn4)cc3)o2)cc1	-51	84*	0.8	19	0.2	50
O=C(C1CCCN(S(=O)(=O)Cc2ccccc2)C1)N1CCc2ccccc21 (configuration not stated)	24	8	0.8	24	0.9	-22
CCCSc1nnc(N2C(=O)CC(c3ccsc3)C3=C2CCCC3=O)s1 (configuration not stated)	-4	23	0.7	31	0.8	3
CCNC(=O)NC(=O)COC(=O)c1ccccc1SCC(=O)NC(=O)NCC	5	83*	0.4	56*	0.2	-6
COc1ccc(C(O)CNc2ccc(C)cc2)cc1 (configuration not stated)	2	16	0.1	92*	0.8	-2
Cc1ccc(C(=O)Cn2cnc3ccccc3c2=O)cc1	1	nt	nt	nt	nt	4
Cc1ccc2[nH]c(=O)c(CN(Cc3ccc4c(c3)OCO4)Cc3nnnn3Cc3ccco3)cc2c1	-7	99*	0	99*	0	7
Cn1c(=O)[nH]c(=O)c2c1nc(N1CCN(c3ccccc3)CC1)n2CCSc1ncccn1	8	18	0.6	38	0.8	-9
CCCCSc1nnc([C@@H](NC(=O)OC(C)(C)C)C(C)C)o1	0	44	0.5	50*	0.6	0
C=CCN(C(=O)c1cccc(S(=O)(=O)N2CCN(C)CC2)c1)c1nc(-c2ccccc2)cs1	-2	77*	0.2	79*	0.2	4
O=S(=O)(c1ccccc1)c1cnc(-c2cccnc2)nc1-c1ccc(Cl)c(Cl)c1	-4	64*	0.3	72*	0.4	3
O=C(COc1ccccc1)Nc1nc(-c2ccc(S(=O)(=O)N3CCOCC3)cc2)cs1	-12	78*	0.8	24	0.2	10
CCc1c(C)sc(NC(=O)c2cccs2)c1C(=O)OC(C)C	7	64*	0.5	51*	0.4	-8
O=C(c1ccco1)N1CCN(C(c2ccccc2Cl)c2nnnn2Cc2ccco2)CC1 (configuration not stated)	-4	27	0.9	10	0.7	2
COc1cc(C2Nc3ccccc3C(=O)N2c2ccccc2)ccc1O (configuration not stated)	13	75*	0.6	38	0.3	-13
CCCc1cc(=O)n2[nH]c(NCc3c(F)cccc3Cl)nc2n1	3	47	0.9	13	0.5	1
